Active and inactive are the calls of the source. Calls come from the whole dose curve; as a rule, active = well fitted curve in the direction sought with a large enough effect in the repeat runs; inconclusive = weak or mixed curves; inactive = flat fitted curve, though single readings scatter.
Test: qHTS assay to test for compound auto fluorescence at 590 nm (red) in HepG2 cell free culture (AID 720684)
Details: cell-free medium autofluorescence, red 540/590 nm; series mostly up to 91.3 µM; fluorescence, % of Rose Bengal: at the top concentration
In short: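 Ex 540 / Em 590 nm read of compound in cell-free MEM (10% FBS). Rose Bengal sodium reference.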
% is set by controls: 0 for no effect and ±100 for the full control effect.

SMILES | fluorescence, % of Rose Bengal | outcome
O=C1NC(=O)C2CC=CCC12 (centres undefined) | 0.0248% (inactive) | 
CCCCc1nc(Cl)c(CO)n1Cc1ccc(-c2ccccc2-c2nn[nH]n2)cc1 | -0.23% [at 46 µM] (inactive) | 
Cc1ccccc1N=C(N)N=C(N)N | 0.0024% (inactive) | 
O=S(=O)(O)c1cccc(S(=O)(=O)O)c1 | -0.0162% (inactive) | 
C1CCC2(CCCCO2)OC1 | 0.257% (inactive) | 
CC[N+](CC)(CC(=O)Nc1c(C)cccc1C)Cc1ccccc1 (tested in a mixture with another compound) | 0.083% (inactive) | 
CCCCN(CCC(=O)OCC)C(C)=O | 0.034% (inactive) | 
CC(=O)NC(=O)c1ccccc1O | 0.0081% [at 46 µM] (inactive) | 
CC[N+](CC)(CC)CCOc1cccc(OCC[N+](CC)(CC)CC)c1OCC[N+](CC)(CC)CC | 0.0601% [at 46 µM] (inactive) | 
CCOC(=O)OC(C)OC1=C(C(=O)Nc2ccccn2)N(C)S(=O)(=O)c2ccccc21 (centres undefined) | -0.163% [at 46 µM] (inactive) | 
Cc1ncc(COP(=O)(O)O)c(C=O)c1O | 0.0242% [at 46 µM] (inactive) | 
N[C@@H](CCC(=O)O)C(=O)O |  | inactive
CCCC[N+](C)(CCCC)CCCC | -0.252% (inactive) | 
CO[C@@]1(NC(=O)C(C(=O)O)c2ccc(O)cc2)C(=O)N2C(C(=O)O)=C(CSc3nnnn3C)CO[C@@H]21 (some centres undefined) | -0.105% [at 18.6 µM] (inactive) | 
CC1=C(C/C=C(\C)CCC[C@H](C)CCC[C@H](C)CCCC(C)C)C(=O)c2ccccc2C1=O | 0.0125% [at 46 µM] (inactive) | 
C=CCCC(=O)O | -0.0888% (inactive) | 
CCC(C(=O)NC(=O)NC(C)=O)c1ccccc1 (centres undefined) | 0.283% [at 46 µM] (inactive) | 
CCCCOC(=O)CCC(C)=O | 0.0254% (inactive) | 
CCCCCCCCCC[N+](C)(C)[O-] | 0.0482% (inactive) | 
CC(C)(N)C#N | 0.009% [at 95.7 µM] (inactive) | 
Cc1ccc(-c2ncc(Cl)cc2-c2ccc(S(C)(=O)=O)cc2)cn1 | 0.387% [at 46 µM] (inactive) | 
O=C(O)c1cn(C2CC2)c2cc(N3CCNCC3)c(F)cc2c1=O | 0.543% [at 18.6 µM] (inactive) | 
CC1CCC(CO)CC1 (centres undefined) | 0.0093% [at 95.7 µM] (inactive) | 
FB(F)F | 0.0127% [at 95.7 µM] (inactive) | 
COc1ccnc(CS(=O)c2nc3cc(OC(F)F)ccc3[nH]2)c1OC (centres undefined) |  | inactive
O=S(=O)(O)c1cc(O)c(O)c(S(=O)(=O)O)c1 | -0.169% (inactive) | 

Test: qHTS assay to test for compound auto fluorescence at 460 nm (blue) in HepG2 cell free culture (AID 720685)
Details: Cell-free culture medium, blue autofluorescence 405/460 nm; series mostly up to 91.3 µM; fluorescence, % of fluorescent control: at the top concentration
In short: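 Cell-free plates of MEM plus 10% FBS received 23 nL compound or DMSO vehicle; blue-channel (405/460 nm) intensity scored against triamterene as reference fluorophore.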

SMILES | fluorescence, % of fluorescent control | outcome
Cc1ncc([C@@H](CCCCCCc2ccc3c(n2)NCCC3)CC(=O)O)cn1 | 0.581% (inactive) | 
O=C1NC(=O)C2CC=CCC12 (centres undefined) | 0.0369% (inactive) | 
Cc1ccccc1N=C(N)N=C(N)N | -0.176% (inactive) | 
O=S(=O)(O)c1cccc(S(=O)(=O)O)c1 | -0.0151% (inactive) | 
C1CCC2(CCCCO2)OC1 | -0.0794% (inactive) | 
CC[N+](CC)(CC(=O)Nc1c(C)cccc1C)Cc1ccccc1 (tested in a mixture with another compound) | 0.0248% (inactive) | 
O=C(O)Cc1csc(-c2ccc(Cl)cc2)n1 | -0.241% [at 46 µM] (inactive) | 
CCCCCCC#CC(=O)OC | 0.0029% (inactive) | 
CCCCN(CCC(=O)OCC)C(C)=O | -0.014% (inactive) | 
CC(=O)NC(=O)c1ccccc1O | 2.76% [at 46 µM] (inactive) | 
CC[N+](CC)(CC)CCOc1cccc(OCC[N+](CC)(CC)CC)c1OCC[N+](CC)(CC)CC | -0.103% [at 46 µM] (inactive) | 
NC(CCC(=O)O)C(=O)O (centres undefined) | 0.0359% (inactive) | 
CCOC(=O)OC(C)OC1=C(C(=O)Nc2ccccn2)N(C)S(=O)(=O)c2ccccc21 (centres undefined) | 0.0139% [at 46 µM] (inactive) | 
Cc1ncc(COP(=O)(O)O)c(C=O)c1O | 0.222% [at 46 µM] (inactive) | 
CCCC[N+](C)(CCCC)CCCC | -0.0828% (inactive) | 
CO[C@@]1(NC(=O)C(C(=O)O)c2ccc(O)cc2)C(=O)N2C(C(=O)O)=C(CSc3nnnn3C)CO[C@@H]21 (some centres undefined) | 0.334% [at 18.6 µM] (inactive) | 
C=CC(=O)OCCCl | -0.0998% [at 95.7 µM] (inactive) | 
CC1=C(C/C=C(\C)CCC[C@H](C)CCC[C@H](C)CCCC(C)C)C(=O)c2ccccc2C1=O | 0.243% [at 46 µM] (inactive) | 
CCC(C(=O)NC(=O)NC(C)=O)c1ccccc1 (centres undefined) | 0.0429% [at 46 µM] (inactive) | 
CCCCOC(=O)CCC(C)=O | -0.0972% (inactive) | 
C[N+]12CCC(CC1)C(OC(=O)C(O)(c1ccccc1)c1ccccc1)C2 (centres undefined) | -0.0875% [at 18.6 µM] (inactive) | 
CCCCCCCCCC[N+](C)(C)[O-] | 0.0273% (inactive) | 
CC(C)(N)C#N | 0.0862% [at 95.7 µM] (inactive) | 
Cc1ccc(-c2ncc(Cl)cc2-c2ccc(S(C)(=O)=O)cc2)cn1 | 0.0258% [at 46 µM] (inactive) | 
O=C(O)c1cn(C2CC2)c2cc(N3CCNCC3)c(F)cc2c1=O | 0.0229% [at 18.6 µM] (inactive) | 
CC1CCC(CO)CC1 (centres undefined) | -0.0476% [at 95.7 µM] (inactive) | 
COc1ccnc(CS(=O)c2nc3cc(OC(F)F)ccc3[nH]2)c1OC (centres undefined) |  | inactive

Test: qHTS assay to test for compound auto fluorescence at 535 nm (green) in HepG2 cell free culture (AID 720686)
Details: Cell-free medium, green autofluorescence 485/535 nm; series mostly up to 91.3 µM; fluorescence, % of fluorescein control: at the top concentration

SMILES | fluorescence, % of fluorescein control | outcome
Cc1ncc([C@@H](CCCCCCc2ccc3c(n2)NCCC3)CC(=O)O)cn1 | -0.0248% (inactive) | 
O=C1NC(=O)C2CC=CCC12 (centres undefined) | -0.0192% (inactive) | 
CCCCc1nc(Cl)c(CO)n1Cc1ccc(-c2ccccc2-c2nn[nH]n2)cc1 | -0.0773% [at 46 µM] (inactive) | 
Cc1ccccc1N=C(N)N=C(N)N | -0.253% (inactive) | 
O=S(=O)(O)c1cccc(S(=O)(=O)O)c1 | -0.0451% (inactive) | 
C1CCC2(CCCCO2)OC1 | -0.0002% (inactive) | 
COc1c(N2CCNC(C)C2)c(F)cc2c(=O)c(C(=O)O)cn(C3CC3)c12 (centres undefined) | -0.0145% [at 46 µM] (inactive) | 
CC[N+](CC)(CC(=O)Nc1c(C)cccc1C)Cc1ccccc1 (tested in a mixture with another compound) | 0.0049% (inactive) | 
O=C(O)Cc1csc(-c2ccc(Cl)cc2)n1 | 0.0002% [at 46 µM] (inactive) | 
CCCCCCC#CC(=O)OC | -0.0038% (inactive) | 
CCCCN(CCC(=O)OCC)C(C)=O | 0.0846% (inactive) | 
CC(=O)NC(=O)c1ccccc1O | -0.0193% [at 46 µM] (inactive) | 
CC[N+](CC)(CC)CCOc1cccc(OCC[N+](CC)(CC)CC)c1OCC[N+](CC)(CC)CC | -0.0761% [at 46 µM] (inactive) | 
Cc1nc2ccc(CN(C)c3ccc(C(=O)N[C@@H](CCC(=O)O)C(=O)O)s3)cc2c(=O)[nH]1 |  | inactive
NC(CCC(=O)O)C(=O)O (centres undefined) | -0.0206% (inactive) | 
CCOC(=O)OC(C)OC1=C(C(=O)Nc2ccccn2)N(C)S(=O)(=O)c2ccccc21 (centres undefined) | -0.047% [at 46 µM] (inactive) | 
Cc1ncc(COP(=O)(O)O)c(C=O)c1O | -0.0202% [at 46 µM] (inactive) | 
N[C@@H](CCC(=O)O)C(=O)O |  | inactive

SMILES | fluorescence, % of fluorescein control | outcome
CCCC[N+](C)(CCCC)CCCC | -0.293% (inactive) | 
CO[C@@]1(NC(=O)C(C(=O)O)c2ccc(O)cc2)C(=O)N2C(C(=O)O)=C(CSc3nnnn3C)CO[C@@H]21 (some centres undefined) | 0.0104% [at 18.6 µM] (inactive) | 
C=CC(=O)OCCCl | -0.0122% [at 95.7 µM] (inactive) | 
CC1=C(C/C=C(\C)CCC[C@H](C)CCC[C@H](C)CCCC(C)C)C(=O)c2ccccc2C1=O | 0.0873% [at 46 µM] (inactive) | 
C=CCCC(=O)O | 0.0488% (inactive) | 
CCC(C(=O)NC(=O)NC(C)=O)c1ccccc1 (centres undefined) | -0.139% [at 46 µM] (inactive) | 
CCCCOC(=O)CCC(C)=O | 0.0091% (inactive) | 
C[N+]12CCC(CC1)C(OC(=O)C(O)(c1ccccc1)c1ccccc1)C2 (centres undefined) | -0.0194% [at 18.6 µM] (inactive) | 
CCCCCCCCCC[N+](C)(C)[O-] | -0.0616% (inactive) | 
CC(C)(N)C#N | 0.0146% [at 95.7 µM] (inactive) | 
Nc1c2c(nc3c1CCC3)CCCC2 | 0.0573% [at 46 µM] (inactive) | 
Cc1ccc(-c2ncc(Cl)cc2-c2ccc(S(C)(=O)=O)cc2)cn1 | -0.0218% [at 46 µM] (inactive) | 
O=C(O)c1cn(C2CC2)c2cc(N3CCNCC3)c(F)cc2c1=O | 0.0355% [at 18.6 µM] (inactive) | 
CC1CCC(CO)CC1 (centres undefined) | 0.0073% [at 95.7 µM] (inactive) | 
FB(F)F | -0.0685% [at 95.7 µM] (inactive) | 
COc1ccnc(CS(=O)c2nc3cc(OC(F)F)ccc3[nH]2)c1OC (centres undefined) |  | inactive
O=S(=O)(O)c1cc(O)c(O)c(S(=O)(=O)O)c1 | -0.0005% (inactive) | 
N[C@H](C(=O)O)[C@@H](O)c1ccc(O)c(O)c1 | 0.0118% [at 46 µM] (inactive) | 

Source: PubChem BioAssay (Tox21)
